“And” between values parts separate entries of the source, which are not always exact repeats. Equal entries are not always repeated. Hit rate of the full screen: of about 340,000 compounds, about 5,100 (1.5%) were called active. The list comes from a sample in which actives are over-represented; it also holds similar structures and randomly drawn compounds. Unmarked numbers belong to inactive results.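 How the source made its calls: active means mean Tm shift, scaled 0 neutral to 100 positive control, at about 1.3% or above, every replicate too (limit read from the data); inconclusive means no clear call, values can overlap the other calls; inactive means the rest.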

The target of the experiment is Fibroblast growth factor 22 (Homo sapiens) (UniProt Q9HCT0). Briefly: binders of human FGF22 protein, primary screen, FGF22 synaptogenesis inhibitor project, biophysical, thermal shift, single point (AID 651658). The settings on record: recombinant FGF22 thermal shift, SYPRO orange fluorescence; at 9.99 µM; stronger effect = higher value; percent of sucrose octasulfate shift, DMSO zero.
Chain of Fibroblast growth factor 22 (Homo sapiens) (Q9HCT0 whole entry, looked up): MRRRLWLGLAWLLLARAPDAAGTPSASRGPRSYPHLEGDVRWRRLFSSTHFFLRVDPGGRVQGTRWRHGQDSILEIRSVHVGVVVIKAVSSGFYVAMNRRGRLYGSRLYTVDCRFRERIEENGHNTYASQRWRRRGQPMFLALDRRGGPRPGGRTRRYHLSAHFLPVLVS
For `Cn1cnc(CCNC(=O)C[C@H]2CC[C@@H]3[C@H](COC[C@H](O)CN3C(=O)C3CC3)O2)c1`, the activity (Tm shift, normalised) is -0.297%.

As for `Cc1cc(C)n(-c2ccc(C(=O)O)cc2[N+](=O)[O-])n1`, the activity (Tm shift, normalised) is 43.1% (active).

For the compound `CN(C)CCCn1c(=O)n(Cc2ccccc2)c(=O)c2c3c(sc21)CCCCC3`, the activity (Tm shift, normalised) is 5.16% (active).

For the compound `CO[C@@H]1CN(C)C(=O)c2cc(NS(=O)(=O)c3cccc(F)c3)ccc2OC[C@@H](C)NC[C@@H]1C`, the activity (Tm shift, normalised) is -0.14%.

Turning to `COc1ccc2c3c([nH]c2c1)[C@H](CO)N(C(C)=O)CC31CN(S(=O)(=O)c2cccs2)C1`, the activity (Tm shift, normalised) is -10.2%.

As to `COc1cc(C)ccc1OCC(=O)OCC(=O)c1ccc[nH]1`, the activity (Tm shift, normalised) is 43.3% (active).

Turning to `CCOc1ncccc1C(=O)OCC(=O)Nc1cccc(S(=O)(=O)N2CCCCCC2)c1`, the activity (Tm shift, normalised) is 0.065%.

Consider `CCC(CC)NC(=O)/C=C/c1cccc([N+](=O)[O-])c1`, for which the activity (Tm shift, normalised) was -0.166%.

For `C[C@H](CO)N1C[C@H](C)[C@H](CN(C)S(=O)(=O)c2cccs2)OCCCC[C@H](C)Oc2ccc(NC(=O)CCCN(C)C)cc2C1=O`, the activity (Tm shift, normalised) was -0.21%.

On to `CCCNC(=O)N(C)C[C@H]1Oc2ncc(-c3ccccc3F)cc2C(=O)N([C@@H](C)CO)C[C@H]1C`, for which the activity (Tm shift, normalised) is 0.186%.

On to `C[C@@H]1CN([C@H](C)CO)C(=O)Cc2cc(NC(=O)NC3CCCCC3)ccc2O[C@H]1CN(C)S(C)(=O)=O`, for which the activity (Tm shift, normalised) is -0.091% and -0.115%.

Turning to `COc1cccc(S(=O)(=O)N2C[C@@H](O)COC[C@@H]3O[C@H](CC(=O)Nc4ccccc4)CC[C@H]32)c1`, the activity (Tm shift, normalised) is -0.453%.

As to `COC(=O)C1=CN(c2ccc(F)c(F)c2)C=C(C(=O)OC)C1c1ccc([N+](=O)[O-])cc1`, the activity (Tm shift, normalised) is 0.128%.

With `C[C@@H]1CN([C@H](C)CO)C(=O)c2cc(NS(=O)(=O)c3cccs3)ccc2O[C@@H](C)CCCCO[C@@H]1CN(C)C(=O)c1ccncc1`, the activity (Tm shift, normalised) was -0.018%.

Consider `COc1ccc(C(=O)CCc2ccccc2O)c(OC)c1`, for which the activity (Tm shift, normalised) was -0.131%.

`CCCSc1ccc([C@H]2N[C@@](Cc3ccccc3)(C(=O)OC)[C@H]3C(=O)N(C)C(=O)[C@@H]23)cc1`: the activity (Tm shift, normalised) is 0.041%.

Regarding `Cn1c(=O)cc(OCC(=O)N2CCN(c3ccccc3F)CC2)c2ccccc21`, the activity (Tm shift, normalised) was 44% (active).

On to `O=S(=O)(N[C@@H]1CC[C@H](CCn2cc(C3(O)CCCC3)nn2)O[C@@H]1CO)c1ccc(Cl)cc1`, for which the activity (Tm shift, normalised) was -0.216%.

For `Fc1ccc(-c2ccc(NCCN3CCOCC3)nn2)cc1`, the activity (Tm shift, normalised) was -0.028%.

In the case of `O=[N+]([O-])c1ccc(F)cc1Oc1nc(-c2cccnc2)nc2ccccc12`, the activity (Tm shift, normalised) was 43.2% (active).

Consider `COc1cc(OC)cc(-c2nc(=S)n3ccsc3n2)c1`, for which the activity (Tm shift, normalised) is 43.5% (active).

As to `Cc1ccc(CNC(=O)Cc2cn(C)c3ccccc23)cc1`, the activity (Tm shift, normalised) was -0.058%.

For the compound `CCc1nc2ccccc2c(C(=O)OC2CCCCC2=O)c1C` (stereo not drawn), the activity (Tm shift, normalised) is 0.135%.

Turning to `Cc1ccc(S(=O)(=O)NCCC(=O)Nc2cccc(S(N)(=O)=O)c2)cc1C`, the activity (Tm shift, normalised) is -0.18%.

`C/C=C/c1cnc2c(c1)C(=O)N([C@H](C)CO)C[C@H](C)[C@@H](CN(C)CC1CCOCC1)O2`: the activity (Tm shift, normalised) was -0.049%.

As for `C[C@@H](NC(=O)C[C@H]1CC[C@@H](NC(=O)Cc2ccccn2)[C@@H](CO)O1)c1ccccc1`, the activity (Tm shift, normalised) was -0.123%.

Turning to `COc1ccc(OCc2n[nH]c(=S)n2N)cc1`, the activity (Tm shift, normalised) was 0.243%.

With `COCCn1c(Cc2cccn2C)nnc1SCC(=O)Nc1nccs1`, the activity (Tm shift, normalised) was 0.285%.

As for `COc1ccccc1CNC(=O)C[C@H]1C[C@@H]2c3cc(NC(=O)c4ccc5c(c4)OCO5)ccc3O[C@@H]2[C@H](CO)O1`, the activity (Tm shift, normalised) is 0.258%.

For `COc1ccc(CCN2C(=O)[C@@]3(Cc4ccccc42)c2ccccc2C(=O)N(Cc2ccccc2C(F)(F)F)[C@H]3c2ccc(CO)cc2)cc1`, the activity (Tm shift, normalised) was -0.145%.

On to `O=C(N/N=C/c1ccc(OCc2ccccc2)cc1)c1ccc(O)cc1`, for which the activity (Tm shift, normalised) is 2.5% (active).

As for `Cc1cc(C)cc(N2C(=O)CSC2c2cccc([N+](=O)[O-])c2)c1` (stereo not drawn), the activity (Tm shift, normalised) is -0.058%.

For the compound `CCCN1C[C@H](C)[C@@H](OC)CN(C)C(=O)c2cc(NS(=O)(=O)CC)ccc2OC[C@H]1C`, the activity (Tm shift, normalised) was -0.257%.

For the compound `COCCn1cnc2c1c(=O)n(Cc1ccc(Br)cc1)c(=O)n2Cc1ccccc1`, the activity (Tm shift, normalised) was 0.138%.

Turning to `COC(=O)c1cccc(N(CC(=O)NCC2CCCO2)C(=O)CCC(=O)Nc2cc(C)on2)c1` (stereo not drawn), the activity (Tm shift, normalised) is 43% (active).

As for `O=C(C1CCCCC1)N1CC2(C1)[C@H](c1ccccc1)[C@@H](CO)N2Cc1cncnc1`, the activity (Tm shift, normalised) is -0.162%.

Take `CO[C@@H](CN(C)S(=O)(=O)c1ccccc1)[C@@H](C)CN(Cc1ccccc1Cl)[C@H](C)CO`: the activity (Tm shift, normalised) is 0.183%.

For the compound `C[C@@H]1CN([C@H](C)CO)C(=O)c2cc(NC(=O)Nc3cccc4ccccc34)ccc2O[C@H]1CN(C)C(=O)Nc1ccccc1`, the activity (Tm shift, normalised) is -0.15%.

For `O=C(Nc1ccncc1)Nc1ccc(F)cc1`, the activity (Tm shift, normalised) is 0.093%.

For the compound `CCOC(=O)C1(C)NC(c2ccco2)C2C(=O)N(c3ccccc3)C(=O)C21` (stereo not drawn), the activity (Tm shift, normalised) is 0.052%.

As for `Cc1cc(C(=O)Nc2ccc3c(c2)C(=O)N(C)[C@@H]2CC[C@H](CC(=O)NC4CCCC4)O[C@@H]2CO3)no1`, the activity (Tm shift, normalised) was 0.414%.

As for `OC[C@@H]1Nc2ccc(-c3ccc(F)cc3)cc2[C@@H]2[C@H]1CCN2Cc1ccc(F)cc1`, the activity (Tm shift, normalised) was -0.323%.

On to `Cc1ccc(C(=O)N/C(=C/c2cccs2)C(=O)N2CCCCC2)cc1`, for which the activity (Tm shift, normalised) was 0.095%.

Take `O=C(Nc1ccccc1F)N1[C@H](CO)[C@H]2c3ccccc3NC[C@H]21`: the activity (Tm shift, normalised) was 1.7% (active).

As for `O=S(=O)(c1ccccc1)N(Cc1cccc(F)c1)c1ccccc1`, the activity (Tm shift, normalised) was -0.239%.

With `O=C(CCC(=O)c1cccs1)Nc1nc2ccccc2s1`, the activity (Tm shift, normalised) was 0.414%.

`O=S(=O)(ON(c1ccccc1)S(=O)(=O)c1ccccc1)c1ccccc1`: the activity (Tm shift, normalised) is 1.68% (active).

`CCOc1ccc(NC(=O)CSc2nc3c(c(=O)n2-c2ccccc2OC)SCC3)cc1`: the activity (Tm shift, normalised) was -0.136%.

The values above are taken from PubChem BioAssay AID651658 (Broad Institute, 2012).
